Test results: PubChem BioAssay AID651813 (National Center for Advancing Translational Sciences (NCATS), 2012)
Hit rate of the full screen: of about 2,100 compounds, about 1,100 (52%) were called active. Another 27% or so got no clear call; they are omitted. Calls come from the whole dose curve; as a rule, active = well fitted inhibition curve with a large enough effect; inconclusive = small, poorly fitted or top-dose-only effect; inactive = no such curve, though single readings can be large or run the other way. So high a share suggests a set chosen from earlier hits. This is one part of the list.

These molecules were tested against DNA dC->dU-editing enzyme APOBEC-3G (Homo sapiens) (UniProt Q9HC16) (assay: qHTS for inhibitors of Vif-A3G interactions: Cherry picks counterscreen). Details: HeLa A3G-eYFP + Vif (tagged APOBEC3G with the HIV-1 protein that degrades it), eYFP fluorescence, 24 h.
Method in brief: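 Readout is eYFP fluorescence (488 nm excitation, 500-530 nm emission) measured on Acumen Explorer after 24 h compound exposure, several concentrations, at 37 deg C. Cells: HeLa stably co-expressing Vif and C-terminally eYFP-tagged A3G; MG132 positive control.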
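Note: hits raise yellow fluorescence by blocking Vif-driven A3G-eYFP degradation; nearly all actives have a fitted effect of over 70% in size.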
Potency is the fitted concentration of half-maximal effect.
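Throughout, for max response: max response given as percent of control signal.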

DNA dC->dU-editing enzyme APOBEC-3G (Homo sapiens), sequence (Q9HC16 whole entry, looked up): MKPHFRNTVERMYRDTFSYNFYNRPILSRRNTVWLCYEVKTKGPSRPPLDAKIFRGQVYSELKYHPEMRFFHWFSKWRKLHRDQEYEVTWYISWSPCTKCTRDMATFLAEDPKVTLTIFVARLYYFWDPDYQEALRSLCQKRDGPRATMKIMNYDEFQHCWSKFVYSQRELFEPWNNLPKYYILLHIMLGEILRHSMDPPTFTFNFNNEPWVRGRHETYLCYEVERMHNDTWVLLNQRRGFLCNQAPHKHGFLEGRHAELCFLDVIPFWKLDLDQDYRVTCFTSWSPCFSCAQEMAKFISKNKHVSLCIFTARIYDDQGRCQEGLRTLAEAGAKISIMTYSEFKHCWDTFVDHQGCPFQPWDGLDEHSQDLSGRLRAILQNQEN

Compound	max response	Potency
CCN(CC)c1nc(C)c(C(=S)Nc2cc([N+](=O)[O-])ccc2Cl)s1	-7.53% (inactive)	
C/C(=N\NC(=O)C(C)n1nc(C)c([N+](=O)[O-])c1C)c1ccccc1O (stereo unspecified)	3.13% (inactive)	
O=C1CCCN1c1ccc(S(=O)(=O)Nc2ccc3c(c2)OCCO3)cc1		5.59 µM (active)
CCOc1cc(/C=C2\CCC/C(=C\c3cc(Cl)c(O)c(OCC)c3)C2=O)cc(Cl)c1O		17.7 µM (active)
CCOc1cc(/C=C(\C#N)c2nc(-c3cccs3)c(NC(C)=O)s2)ccc1O	51.1% (inactive)	
COc1cc2nc(SCC(=O)NCc3ccco3)n(Cc3ccc(Cl)cc3)c(=O)c2cc1OC	-29.6% (inactive)	
COc1ccc(C2=NOC(C(=O)NCc3cccs3)C2)cc1OC (stereo unspecified)		7.9 µM (active)
CCc1cc(/C=C/c2ccnc3ccccc23)ccc1N(C)C		20.6 µM (active)
CCNC(=S)N/N=C(\C)c1ccc(N2CCOCC2)cc1	-8.21% (inactive)	
CN(C)CCN(C(=O)/C=C/c1cccs1)c1nc2c(F)cc(F)cc2s1	-22.8% (inactive)	
N#CC1=C(N)Oc2cc(N)ccc2C1c1cccc(Br)c1 (stereo unspecified)		0.627 µM (active)
CCn1c(=O)c2cc(C(=O)NCCCOC)sc2c2ccccc21		7.04 µM (active)
O=C(NCc1ccc2c(c1)OCO2)c1cc([N+](=O)[O-])ccc1N1CCCCC1		1.98 µM (active)
COc1ccc(NC(=S)Nc2ncccc2C)c(OC)c1	-0.005% (inactive)	
N#CC(C#N)=C1C=C2C=C(N3CCOCC3)CCC2CC1 (stereo unspecified)	51.3% (inactive)	
Cc1ccc(/C(C#N)=C\c2ccc(N3CCOCC3)o2)cc1		17.7 µM (active)
O=C(N/N=C/c1cccs1)c1n[nH]c2c1CCC2		4.44 µM (active)
CCOC(=O)C1CCCN(C(=O)c2ccc3nc(-c4cccc(OC)c4)oc3c2)C1 (stereo unspecified)		7.04 µM (active)
O=C(NNc1ncc(C(F)(F)F)cc1Cl)c1c(Cl)cccc1Cl		14 µM (active)
Cc1ccc(S(=O)c2ccc([N+](=O)[O-])c3nonc23)cc1 (stereo unspecified)	28.3% (inactive)	
CCOc1ccccc1Oc1nc(C)nc2c1oc1ccccc12		2.91 µM (active)
CC(=O)c1cccc(NC(=O)/C=C/c2ccc([N+](=O)[O-])s2)c1		10.3 µM (active)
Cc1nc2cc(NC(=O)CSc3nc4c(C)cccc4cc3C#N)ccc2s1		20.6 µM (active)

Compound	max response	Potency
Cc1ccc(CNC(=O)C2CC(c3cc(C(F)(F)F)cc(C(F)(F)F)c3)=NO2)o1 (stereo unspecified)		8.86 µM (active)
CC(=O)Nc1ccc(-c2ccnc3c2CC(C(=O)NCc2ccccc2)O3)cc1 (stereo unspecified)		0.444 µM (active)
Cc1ccc(NC(=O)c2ccc([N+](=O)[O-])s2)cc1S(=O)(=O)N1CCOCC1	-5.77% (inactive)	
CCCNC(=O)c1ccccc1NC(=O)c1ccc2c(c1)NC(=O)C(C)S2 (stereo unspecified)		7.04 µM (active)
COc1ccc(OC)c(Nc2ncnc3c2cnn3-c2cccc(Cl)c2)c1		7.31 µM (active)
CN(C)c1ccc(/C=C/c2ccnc3ccccc23)c(N)c1		2.91 µM (active)
O=C(Nc1ccc(Cl)cn1)c1cccc(S(=O)(=O)N2CCCCCC2)c1	1.56% (inactive)	
COc1ccccc1CNC(=O)c1ccc2nc3[nH]c4ccccc4c3nc2c1	6.47% (inactive)	
O=S(=O)(Nc1nc2ccccc2nc1Nc1cccc(S(=O)(=O)N2CCCCC2)c1)c1ccccc1		20.6 µM (active)
COc1ccc(OC)c(-c2cc(-c3cccnc3)nc(N)c2C#N)c1		5.59 µM (active)
Cc1ccc(/C=N/NC(=O)C2COc3ccccc3O2)s1 (stereo unspecified)		7.9 µM (active)
O=C(c1[nH]c(C(F)(F)F)nc1-c1ccccc1)N1CCN(c2ccccc2)CC1		3.53 µM (active)
Cc1cccc(N2CCN(Cc3cn(C)nc3-c3ccccc3F)CC2)n1		5.59 µM (active)
O=C(Nc1ccccc1OC(=O)c1ccccc1)c1ccccc1		17.7 µM (active)
CCOc1ccccc1C1NC(=O)c2ccccc2N1 (stereo unspecified)		2.5 µM (active)
Cc1ccccc1NC(=O)c1ccc2c(c1)c(C)c(C)n2Cc1ccccc1		2.91 µM (active)
COc1ccc2c(c1)c1nc3ccccc3nc1n2CC(=O)OC(C)C	-18.3% (inactive)	
Cn1c(=O)c2cc(NC(=O)Cc3cccc4ccccc34)ccc2n1-c1ccccc1		11.2 µM (active)
COc1ccc(NC(=O)C2Cc3c(-c4cccc(NC(C)=O)c4)ccnc3O2)cn1 (stereo unspecified)		14 µM (active)
O=C(N/N=C/c1ccc(Cl)cc1)c1cc2c(s1)-c1ccccc1CC2		7.04 µM (active)
Cc1cc(C)cc(NC(=S)NC(=O)C2CC2)c1	-14.6% (inactive)	
CC1(C(=O)NCc2cccs2)Cc2c(-c3ccc(C(N)=O)cc3)ccnc2O1 (stereo unspecified)		9.94 µM (active)
CCCCN(C(=O)c1ccc([N+](=O)[O-])s1)c1c(N)n(CCCC)c(=O)[nH]c1=O	-2.12% (inactive)	
